# In PubChem BioAssay AID602323 (The Scripps Research Institute Molecular Screening Center, 2012):
# A number with no mark means an inactive call. How the calls were made is not given here.
# System: 80kDa SH
# Experiment: serine hydrolase inhibition in mouse brain membranes, late-stage follow-up, selectivity assay for DAGLb inhibitor project, biochemical, gel-based competitive ABPP, fluorescence, set 2 (AID 602323)
# Details: mouse brain membrane, at 1 µM, active compounds read high
structure (smiles),measurement,value
O=C(N1CCCCC1Cc1ccccc1)n1cc(-c2ccc(-c3ccccc3)cc2)nn1 (stereo unspecified),inhibition,10%
